This passage reports Potency results from PubChem BioAssay (Tox21).

Several values for one entry are separate records, joined by “and”; a condition that tells them apart may be missing. Identical values can stand only once. Records with an inconclusive call do not appear. Activity calls are given as the source filed them. Calls come from the whole dose curve; as a rule, active = well fitted cell-killing curve with a large enough effect in the repeat runs; inconclusive = weak or mixed curves, or effect the other way; inactive = no such curve, though single readings can be large or run the other way.
Potency is the fitted concentration of half-maximal effect.

This experiment is described as follows: qHTS assay for identifying genotoxic compounds that show differential cytotoxicity against isogenic chicken DT40 cell lines with known DNA damage response pathways - Rev3 mutant cell line (AID 743014). Note: nearly all actives have a fitted effect of over 55% in size. To be noted: chicken DT40 Rev3-/- viability, CellTiter-Glo, 40 h; series mostly up to 68.4 µM. The text has this:
National Center for Advancing Translational Sciences [NCATS]
NIH Chemical Genomics Center [NCGC]
U.S. Environmental Protection Agency [EPA]
National Institutes of Environmental Health Sciences [NIEHS]
National Toxicology Program [NTP]
U.S. Food and Drug Administration [FDA]
DNA repair pathways play a critical role in cellular homeostasis by repairing DNA damage induced by endogenous processes and xenobiotics. Isogenic chicken DT40 cell lines deficient in different DNA repair pathways can be used to identify genotoxic compounds and aid in characterizing the nature of the DNA damage induced. Two DNA repair-deficient cell lines with disrupted genes, Rad54/Ku70 or Rev3, were used to screen the Tox21 10K compound library. Possible genotoxicity was based on the presence of a significant increase in cytotoxicity in one or more of the DNA repair-deficient cell lines compared to that observed in the parental DNA repair-proficient cell line. CellTiter Glo viability assay (Promega, Madison, WI) was used to measure cell viability in these cells after compound treatment. This assay includes the data from the Rev3 mutant cell line.
Tox21 Assay Protocol Summary:
300 DT40 mutant cells in 5 uL/well were dispensed into white, solid-bottom 1536-well plates using a Multidrop Combi (ThermoFisher Scientific, Waltham, MA) dispenser. After the assay plates were incubated at 37 C/5% CO2 for approximately 0.5 hour, 23 nL of compounds dissolved in DMSO, positive controls or DMSO only was transferred into the assay plate by a pintool work station (Kalypsys, San Diego, CA). The assay plates were incubated at 37 C/5% CO2 for 40 hours. After 5 uL per well of CellTiter-Glo reagent was added into each well of the assay plates, the plates were incubated for 30 min at room temperature and the luminescence intensity of the plates was measured using a ViewLux (PerkinElmer, Shelton, CT) plate reader.
`C=CC(=O)OCC(COC(=O)C=C)(COC(=O)C=C)COC(=O)C=C`: the Potency was 0.969 µM (active). For `CC1(C)CN=C(NN=C(/C=C/c2ccc(C(F)(F)F)cc2)/C=C/c2ccc(C(F)(F)F)cc2)NC1` the value was 3.86 µM (active). For `CC1(C)CC/C(=C/c2ccc(Cl)cc2)C1(O)Cn1cncn1` (stereo not given) the value was 60.8 µM (active); for `CC(C)[C@H](C(=O)O[C@H](C#N)c1cccc(Oc2ccccc2)c1)c1ccc(Cl)cc1`, 43.2 µM (active); for `CCN(CC)C(=S)[S-].CCN(CC)C(=S)[S-].[Zn+2]`, 1.08 µM (active). As for `c1ccc2cc3c(cc2c1)-c1cccc2cccc-3c12`, the entry is “inactive”. For `CCCN(CCC)c1c([N+](=O)[O-])cc(S(N)(=O)=O)cc1[N+](=O)[O-]`, the Potency was 16.9 µM (active).

Regarding `[Cl][Sb]([Cl])[Cl]`, the Potency result is “inactive”.

As to `CCC(C)c1cc([N+](=O)[O-])cc([N+](=O)[O-])c1OC(=O)C=C(C)C` (stereo not given), the Potency was 27.3 µM (active). For `CCCCN(CCCC)C(=S)[S-].CCCCN(CCCC)C(=S)[S-].[Zn+2]` the value was “inactive”; for `CC(C)Oc1cccc(NC(=O)c2ccccc2C(F)(F)F)c1`, 15.4 µM (active).

On to `CCCCCCCCCCCCCCC(Br)C(=O)O` (stereo not given), for which the Potency is 24.3 µM (active). For `CC(c1ccc(O)cc1)c1ccc(O)cc1` the value was “inactive”; for `N#C/C=C/C#N`, “inactive”; for `CS(=O)(=O)c1ccc(C(=O)C2C(=O)CCCC2=O)c([N+](=O)[O-])c1`, 44 µM (active).

`C=CCC1=C(C)C(OC(=O)C2C(C=C(C)C)C2(C)C)CC1=O` (stereo not given): the Potency was 16.8 µM (active). As for `[Cd+2].[Cl-].[Cl-]`, the figure is 13.8 µM (active) and 27.3 µM (active); as for `CC(=O)[O-].CC(=O)[O-].O.O.[Cd+2]`, 67.6 µM (active); as for `CC(Cc1ccc(C(C)(C)C)cc1)CN1C[C@@H](C)O[C@@H](C)C1` (stereo not given in full), 5.45 µM (active). As for `CCCN(CC)CC1COC2(CCC(C(C)(C)C)CC2)O1` (stereo not given), the figure is 0.686 µM (active); as for `CCCCCCCCCBr`, “inactive”.

Consider `N#CCCSCCC#N`, for which the Potency result is “inactive”. As for `O=C(O)c1cc[c]([Hg][Cl])cc1`, the figure is 1.93 µM (active); as for `CN(C)C(=S)S`, 1.21 µM (active) and 1.72 µM (active). As for `CC(=O)/C=C/c1ccc2c(c1)OCO2`, the figure is 68.9 µM (active). As for `CCCCCCCCCCCCCCCC[N+](C)(C)C`, the figure is 596 nM (active) and 417 nM (active) and 770 nM (active). On to `CC(C)(O)c1cnn2c(-c3ccc(F)c(-c4c(F)cccc4C#N)c3)cnc2n1`, for which the Potency was 30.6 µM (active).

On to `CC(C)C1CCC(Cc2ccc(Cl)cc2)C1(O)Cn1cncn1` (stereo not given), for which the Potency was 13.5 µM (active). For `C[C@@H]1O[C@@H](O[C@@H]2C=C3CC[C@@H]4[C@H](CC[C@]5(C)[C@@H](c6ccc(=O)oc6)CC[C@]45O)[C@@]3(C)CC2)[C@H](O)[C@H](O)[C@H]1O` the value was 0.101 µM (active); for `Fc1cccc(Cl)c1CCl`, “inactive”. For `Cc1cc(N=Nc2ccccc2C)ccc1N` the value was 54.5 µM (active) and 48.6 µM (active); for `Oc1ccc(C2(c3ccc(O)cc3)CCCCC2)cc1`, 65 µM (active). For `O=C(CCl)C(Cl)Cl` the value was 0.692 µM (active); for `CC(C)CC(C)(c1ccc(O)cc1)c1ccc(O)cc1`, 27.4 µM (active) and 38.6 µM (active). On to `CCC[CH2][Sn]([CH2]CCC)([CH2]CCC)[O]C(=O)c1ccccc1`, for which the Potency was 0.154 µM (active). For `O=[N+]([O-])O.O=[N+]([O-])O.[Cd]` the value was 27.3 µM (active); for `CN(C)S(=O)(=O)N(SC(F)(Cl)Cl)c1ccccc1`, 0.154 µM (active); for `CN(C)CCc1c[nH]c2cccc(O)c12`, 60.5 µM (active). As for `O=S(=O)(c1ccc(Cl)cc1)c1ccc(Cl)cc1`, the figure is 44.8 µM (active). As for `CC(C)(C)c1ccc(CSc2cnn(C(C)(C)C)c(=O)c2Cl)cc1`, the figure is 0.0193 µM (active).
